From the supplement of paper PMC11732987, “Enantioselective OTUD7B fragment discovery through chemoproteomics screening and high-throughput optimisation” (Communications Chemistry, 2025)

What was measured:
Assay in all cases: log2 ratio of Biotin-Ahx-Ub-VS probe labelling (fragment/DMSO); higher = less target engagement (more negative = stronger competition), active = hit call of the paper (q ≤ 0.05, log2 ratio ≤ -1)
Conditions in all cases: compound concentration: 200 uM; treatment time: 3 h
[1] = target: T1, USP42 (UniProt Q9H9J4)
T1 sequence (whole entry): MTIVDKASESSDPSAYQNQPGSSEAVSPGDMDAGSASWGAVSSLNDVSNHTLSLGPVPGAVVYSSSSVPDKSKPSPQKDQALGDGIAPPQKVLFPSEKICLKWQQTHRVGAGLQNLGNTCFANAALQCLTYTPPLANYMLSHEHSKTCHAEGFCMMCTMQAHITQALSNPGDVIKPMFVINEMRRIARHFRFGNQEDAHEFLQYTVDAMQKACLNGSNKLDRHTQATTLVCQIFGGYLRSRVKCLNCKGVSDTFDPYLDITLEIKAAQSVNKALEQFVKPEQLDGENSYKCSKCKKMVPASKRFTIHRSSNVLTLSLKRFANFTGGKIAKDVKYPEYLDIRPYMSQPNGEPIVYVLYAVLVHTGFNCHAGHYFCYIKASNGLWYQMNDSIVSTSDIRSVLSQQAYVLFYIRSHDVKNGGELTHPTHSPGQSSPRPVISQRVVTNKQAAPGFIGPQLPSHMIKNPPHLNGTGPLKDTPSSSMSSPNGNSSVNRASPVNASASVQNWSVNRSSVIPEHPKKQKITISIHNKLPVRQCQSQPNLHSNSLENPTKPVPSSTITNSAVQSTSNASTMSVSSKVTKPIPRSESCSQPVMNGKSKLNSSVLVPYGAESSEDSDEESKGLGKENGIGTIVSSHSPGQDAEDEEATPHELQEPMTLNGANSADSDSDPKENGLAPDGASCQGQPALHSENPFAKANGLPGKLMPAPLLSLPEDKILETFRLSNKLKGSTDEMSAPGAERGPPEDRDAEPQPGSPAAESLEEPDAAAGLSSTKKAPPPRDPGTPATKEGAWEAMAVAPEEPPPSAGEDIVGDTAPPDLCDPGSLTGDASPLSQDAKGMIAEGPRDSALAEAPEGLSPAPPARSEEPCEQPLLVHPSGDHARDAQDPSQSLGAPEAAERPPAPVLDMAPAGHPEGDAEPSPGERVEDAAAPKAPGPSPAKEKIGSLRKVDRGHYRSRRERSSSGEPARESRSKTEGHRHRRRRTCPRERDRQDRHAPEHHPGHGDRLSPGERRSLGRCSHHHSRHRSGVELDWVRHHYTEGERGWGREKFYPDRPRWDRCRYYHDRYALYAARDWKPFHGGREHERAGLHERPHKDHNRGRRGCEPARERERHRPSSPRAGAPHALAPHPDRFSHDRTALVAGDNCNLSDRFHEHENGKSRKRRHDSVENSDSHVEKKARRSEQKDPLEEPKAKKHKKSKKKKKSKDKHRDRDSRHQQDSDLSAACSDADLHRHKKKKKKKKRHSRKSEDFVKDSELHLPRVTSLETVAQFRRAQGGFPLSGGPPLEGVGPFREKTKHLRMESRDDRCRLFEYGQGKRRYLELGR
Summary of the method: (§1)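 HEK293T lysate, 495 µg per sample in Tris/CHAPS/IGEPAL buffer with protease inhibitors, was treated in triplicate with fragment at 200 µM or vehicle for 3 h and then with Biotin-Ahx-Ub-VS at 0.5 µM final for 1 h. Labelled DUBs were NeutrAvidin-enriched, digested with LysC and trypsin, and run by diaPASEF LC-MS/MS. Spectronaut label-free quantities were global-median-normalised, and values are average log2 fragment/vehicle ratios by unpaired t-test on proteins with ≥2 unique peptides.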

[2] = target: USP46 (UniProt P62068)
Sequence of USP46 (P62068 whole entry): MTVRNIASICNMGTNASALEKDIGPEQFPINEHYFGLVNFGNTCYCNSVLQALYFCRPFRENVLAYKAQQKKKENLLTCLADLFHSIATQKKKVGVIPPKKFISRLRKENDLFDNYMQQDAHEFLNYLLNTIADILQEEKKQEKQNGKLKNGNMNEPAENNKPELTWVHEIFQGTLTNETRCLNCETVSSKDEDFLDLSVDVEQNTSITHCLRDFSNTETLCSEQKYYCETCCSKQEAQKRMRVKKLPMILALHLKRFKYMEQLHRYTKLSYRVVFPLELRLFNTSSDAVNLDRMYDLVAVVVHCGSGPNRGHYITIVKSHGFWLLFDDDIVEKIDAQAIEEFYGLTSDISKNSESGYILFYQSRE
Summary of the method: as §1

[3] = target: T2, USP47 (UniProt Q96K76)
T2 sequence (whole entry): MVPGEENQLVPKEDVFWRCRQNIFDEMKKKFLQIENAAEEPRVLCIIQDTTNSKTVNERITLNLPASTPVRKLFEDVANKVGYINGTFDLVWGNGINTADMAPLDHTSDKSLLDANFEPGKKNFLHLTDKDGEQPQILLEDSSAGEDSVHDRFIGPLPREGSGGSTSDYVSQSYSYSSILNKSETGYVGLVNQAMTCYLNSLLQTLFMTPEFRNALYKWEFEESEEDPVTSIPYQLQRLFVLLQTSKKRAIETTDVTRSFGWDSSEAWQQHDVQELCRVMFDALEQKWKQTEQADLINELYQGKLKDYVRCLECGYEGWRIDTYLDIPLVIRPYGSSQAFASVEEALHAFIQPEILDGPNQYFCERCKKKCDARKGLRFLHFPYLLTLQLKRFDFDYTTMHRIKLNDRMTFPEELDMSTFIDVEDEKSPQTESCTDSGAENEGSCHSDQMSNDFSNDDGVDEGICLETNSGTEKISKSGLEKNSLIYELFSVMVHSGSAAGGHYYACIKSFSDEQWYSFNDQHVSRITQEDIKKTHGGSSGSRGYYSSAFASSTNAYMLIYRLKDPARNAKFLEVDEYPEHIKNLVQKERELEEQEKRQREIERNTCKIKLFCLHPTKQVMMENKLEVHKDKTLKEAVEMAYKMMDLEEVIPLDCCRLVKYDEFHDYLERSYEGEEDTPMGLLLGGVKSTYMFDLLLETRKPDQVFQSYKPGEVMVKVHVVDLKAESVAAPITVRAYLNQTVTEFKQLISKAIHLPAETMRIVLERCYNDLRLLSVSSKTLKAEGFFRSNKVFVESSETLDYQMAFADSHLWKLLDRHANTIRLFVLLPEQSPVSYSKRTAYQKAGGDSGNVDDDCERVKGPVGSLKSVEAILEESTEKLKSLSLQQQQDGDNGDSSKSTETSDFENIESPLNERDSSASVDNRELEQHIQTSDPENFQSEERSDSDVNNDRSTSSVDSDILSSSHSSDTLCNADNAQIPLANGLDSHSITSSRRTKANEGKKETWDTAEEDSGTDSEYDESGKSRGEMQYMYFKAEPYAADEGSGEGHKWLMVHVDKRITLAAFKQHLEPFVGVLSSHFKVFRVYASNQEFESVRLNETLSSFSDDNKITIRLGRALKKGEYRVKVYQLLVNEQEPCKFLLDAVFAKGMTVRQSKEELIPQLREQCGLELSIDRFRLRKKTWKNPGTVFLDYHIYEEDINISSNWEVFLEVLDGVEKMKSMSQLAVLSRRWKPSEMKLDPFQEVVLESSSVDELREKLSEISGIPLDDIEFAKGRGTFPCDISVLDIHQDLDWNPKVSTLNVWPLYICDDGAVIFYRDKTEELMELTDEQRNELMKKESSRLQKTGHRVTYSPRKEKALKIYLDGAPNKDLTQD
Summary of the method: as §1

[4] = target: T3, USP48 (UniProt Q86UV5)
T3 sequence (whole entry): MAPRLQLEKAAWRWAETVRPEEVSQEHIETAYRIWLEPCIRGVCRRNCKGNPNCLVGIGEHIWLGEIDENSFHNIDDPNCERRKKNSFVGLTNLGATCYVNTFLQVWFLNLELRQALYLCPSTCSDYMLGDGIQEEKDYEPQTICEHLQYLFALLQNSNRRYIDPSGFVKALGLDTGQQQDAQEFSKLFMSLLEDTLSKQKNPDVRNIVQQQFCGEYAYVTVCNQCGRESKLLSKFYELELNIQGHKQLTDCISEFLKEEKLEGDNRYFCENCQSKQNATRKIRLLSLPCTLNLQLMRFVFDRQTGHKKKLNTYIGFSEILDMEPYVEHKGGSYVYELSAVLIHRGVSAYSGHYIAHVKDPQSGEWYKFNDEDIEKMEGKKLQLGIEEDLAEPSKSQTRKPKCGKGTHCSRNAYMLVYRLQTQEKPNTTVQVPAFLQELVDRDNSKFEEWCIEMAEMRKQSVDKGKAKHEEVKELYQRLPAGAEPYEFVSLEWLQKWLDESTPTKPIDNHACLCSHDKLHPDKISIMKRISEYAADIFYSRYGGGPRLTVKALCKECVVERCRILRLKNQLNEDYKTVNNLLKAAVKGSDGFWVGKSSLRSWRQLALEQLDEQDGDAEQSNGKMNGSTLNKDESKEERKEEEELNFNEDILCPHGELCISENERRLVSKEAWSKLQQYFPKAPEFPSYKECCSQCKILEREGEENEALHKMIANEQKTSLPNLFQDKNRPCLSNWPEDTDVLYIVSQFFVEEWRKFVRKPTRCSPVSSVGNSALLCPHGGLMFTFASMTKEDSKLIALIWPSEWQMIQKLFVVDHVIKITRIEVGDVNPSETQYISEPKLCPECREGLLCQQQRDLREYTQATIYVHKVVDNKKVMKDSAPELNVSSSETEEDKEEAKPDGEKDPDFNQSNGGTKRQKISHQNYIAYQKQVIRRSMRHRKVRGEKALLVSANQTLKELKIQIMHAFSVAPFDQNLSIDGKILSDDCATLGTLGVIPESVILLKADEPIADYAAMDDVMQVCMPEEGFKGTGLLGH
Summary of the method: as §1

[5] = target: T4, USP5 (UniProt P45974)
T4 sequence (whole entry): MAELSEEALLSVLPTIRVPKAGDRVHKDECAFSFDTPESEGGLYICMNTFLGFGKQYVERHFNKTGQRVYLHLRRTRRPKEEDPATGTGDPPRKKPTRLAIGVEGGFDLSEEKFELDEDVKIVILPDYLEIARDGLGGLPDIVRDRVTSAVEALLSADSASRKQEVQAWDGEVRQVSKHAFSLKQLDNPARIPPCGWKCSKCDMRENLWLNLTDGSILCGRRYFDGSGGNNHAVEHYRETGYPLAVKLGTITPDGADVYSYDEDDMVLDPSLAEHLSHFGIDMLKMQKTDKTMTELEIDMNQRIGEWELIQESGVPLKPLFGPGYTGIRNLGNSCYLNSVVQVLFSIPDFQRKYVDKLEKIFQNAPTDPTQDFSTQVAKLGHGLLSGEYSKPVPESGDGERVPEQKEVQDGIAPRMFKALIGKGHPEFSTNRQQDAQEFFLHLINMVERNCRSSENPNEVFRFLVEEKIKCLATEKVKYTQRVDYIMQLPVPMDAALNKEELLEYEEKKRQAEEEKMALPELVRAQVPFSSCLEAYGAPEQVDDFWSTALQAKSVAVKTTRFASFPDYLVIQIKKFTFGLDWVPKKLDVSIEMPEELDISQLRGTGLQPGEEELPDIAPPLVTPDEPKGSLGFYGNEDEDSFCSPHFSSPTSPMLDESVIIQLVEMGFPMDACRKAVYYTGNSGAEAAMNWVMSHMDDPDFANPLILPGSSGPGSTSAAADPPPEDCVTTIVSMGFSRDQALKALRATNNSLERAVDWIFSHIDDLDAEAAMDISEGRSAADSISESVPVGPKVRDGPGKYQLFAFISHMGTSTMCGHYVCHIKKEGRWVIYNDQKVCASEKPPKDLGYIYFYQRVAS
Summary of the method: as §1

[6] = target: USP54 (UniProt Q70EL1)
Sequence of USP54 (Q70EL1 whole entry): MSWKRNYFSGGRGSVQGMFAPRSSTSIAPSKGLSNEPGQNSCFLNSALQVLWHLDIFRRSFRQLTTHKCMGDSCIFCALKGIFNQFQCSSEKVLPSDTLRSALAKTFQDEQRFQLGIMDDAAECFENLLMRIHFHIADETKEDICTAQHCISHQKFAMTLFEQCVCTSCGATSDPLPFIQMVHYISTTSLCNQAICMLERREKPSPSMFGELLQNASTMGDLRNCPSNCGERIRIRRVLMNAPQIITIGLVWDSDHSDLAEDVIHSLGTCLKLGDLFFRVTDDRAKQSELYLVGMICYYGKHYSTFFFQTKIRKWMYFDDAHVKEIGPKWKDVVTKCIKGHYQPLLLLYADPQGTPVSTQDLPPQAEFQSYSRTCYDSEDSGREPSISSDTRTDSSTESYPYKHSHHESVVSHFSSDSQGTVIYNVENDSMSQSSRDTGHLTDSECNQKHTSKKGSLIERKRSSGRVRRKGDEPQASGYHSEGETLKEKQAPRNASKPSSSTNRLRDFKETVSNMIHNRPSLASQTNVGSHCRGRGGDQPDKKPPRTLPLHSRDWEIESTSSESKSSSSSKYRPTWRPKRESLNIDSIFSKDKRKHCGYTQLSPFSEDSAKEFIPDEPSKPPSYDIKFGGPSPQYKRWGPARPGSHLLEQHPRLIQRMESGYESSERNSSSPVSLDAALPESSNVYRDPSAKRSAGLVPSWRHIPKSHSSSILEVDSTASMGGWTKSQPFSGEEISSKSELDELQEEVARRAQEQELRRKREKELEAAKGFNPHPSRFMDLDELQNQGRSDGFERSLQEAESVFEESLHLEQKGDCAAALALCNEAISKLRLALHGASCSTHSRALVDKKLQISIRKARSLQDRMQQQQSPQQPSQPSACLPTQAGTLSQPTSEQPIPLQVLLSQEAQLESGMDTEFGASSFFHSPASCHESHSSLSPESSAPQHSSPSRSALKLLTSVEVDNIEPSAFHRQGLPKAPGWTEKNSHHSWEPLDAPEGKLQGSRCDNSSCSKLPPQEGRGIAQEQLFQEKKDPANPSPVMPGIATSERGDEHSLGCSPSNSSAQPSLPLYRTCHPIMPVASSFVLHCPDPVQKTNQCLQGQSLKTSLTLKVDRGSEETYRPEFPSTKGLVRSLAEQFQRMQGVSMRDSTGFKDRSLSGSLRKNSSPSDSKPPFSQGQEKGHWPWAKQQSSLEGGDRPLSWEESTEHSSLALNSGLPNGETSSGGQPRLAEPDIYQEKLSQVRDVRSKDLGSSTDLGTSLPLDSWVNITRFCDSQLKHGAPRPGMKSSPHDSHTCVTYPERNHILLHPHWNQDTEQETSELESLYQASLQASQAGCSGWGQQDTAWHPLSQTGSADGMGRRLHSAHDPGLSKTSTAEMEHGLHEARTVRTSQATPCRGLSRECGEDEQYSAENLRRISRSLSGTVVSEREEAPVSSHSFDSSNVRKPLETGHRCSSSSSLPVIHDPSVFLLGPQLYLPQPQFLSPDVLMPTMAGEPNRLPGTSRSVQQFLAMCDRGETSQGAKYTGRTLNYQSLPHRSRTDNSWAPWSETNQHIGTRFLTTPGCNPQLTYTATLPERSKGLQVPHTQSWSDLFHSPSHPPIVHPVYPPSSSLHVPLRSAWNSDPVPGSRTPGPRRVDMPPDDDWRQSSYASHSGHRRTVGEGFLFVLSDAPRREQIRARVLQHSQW
Summary of the method: as §1

[7] = target: USP7 (UniProt Q93009)
Summary of the method: as §1

[8] = target: T5, USP8 (UniProt P40818)
T5 sequence (whole entry): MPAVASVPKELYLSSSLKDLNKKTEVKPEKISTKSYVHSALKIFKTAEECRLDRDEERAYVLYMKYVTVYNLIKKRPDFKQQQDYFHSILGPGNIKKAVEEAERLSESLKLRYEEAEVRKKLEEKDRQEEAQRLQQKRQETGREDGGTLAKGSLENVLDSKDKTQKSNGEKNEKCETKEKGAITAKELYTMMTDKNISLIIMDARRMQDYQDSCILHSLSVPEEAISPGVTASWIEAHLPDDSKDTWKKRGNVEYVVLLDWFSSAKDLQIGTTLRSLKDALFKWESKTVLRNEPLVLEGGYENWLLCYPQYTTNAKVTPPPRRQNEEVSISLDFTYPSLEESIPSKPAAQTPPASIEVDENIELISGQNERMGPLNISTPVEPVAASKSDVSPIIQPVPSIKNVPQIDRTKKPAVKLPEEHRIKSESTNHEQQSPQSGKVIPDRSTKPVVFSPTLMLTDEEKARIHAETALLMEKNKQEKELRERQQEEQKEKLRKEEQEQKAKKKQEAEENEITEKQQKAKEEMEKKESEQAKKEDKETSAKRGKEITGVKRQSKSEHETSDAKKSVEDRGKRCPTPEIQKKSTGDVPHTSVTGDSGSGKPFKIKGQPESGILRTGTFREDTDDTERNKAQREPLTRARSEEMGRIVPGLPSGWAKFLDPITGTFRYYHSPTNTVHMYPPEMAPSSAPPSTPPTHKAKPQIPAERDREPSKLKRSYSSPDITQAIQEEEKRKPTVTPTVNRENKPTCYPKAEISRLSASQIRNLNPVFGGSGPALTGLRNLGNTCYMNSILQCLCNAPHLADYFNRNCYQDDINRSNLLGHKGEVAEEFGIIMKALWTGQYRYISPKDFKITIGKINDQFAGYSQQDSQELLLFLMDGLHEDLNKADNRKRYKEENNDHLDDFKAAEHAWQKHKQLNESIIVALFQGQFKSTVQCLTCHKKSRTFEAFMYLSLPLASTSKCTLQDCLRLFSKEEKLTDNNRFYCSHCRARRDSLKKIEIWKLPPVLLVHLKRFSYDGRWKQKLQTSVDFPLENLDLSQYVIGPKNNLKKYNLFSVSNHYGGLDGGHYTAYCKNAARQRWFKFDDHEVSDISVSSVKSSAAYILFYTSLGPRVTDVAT
Summary of the method: as §1

[9] = target: USP9X (UniProt Q93008)
Sequence of USP9X (Q93008 whole entry): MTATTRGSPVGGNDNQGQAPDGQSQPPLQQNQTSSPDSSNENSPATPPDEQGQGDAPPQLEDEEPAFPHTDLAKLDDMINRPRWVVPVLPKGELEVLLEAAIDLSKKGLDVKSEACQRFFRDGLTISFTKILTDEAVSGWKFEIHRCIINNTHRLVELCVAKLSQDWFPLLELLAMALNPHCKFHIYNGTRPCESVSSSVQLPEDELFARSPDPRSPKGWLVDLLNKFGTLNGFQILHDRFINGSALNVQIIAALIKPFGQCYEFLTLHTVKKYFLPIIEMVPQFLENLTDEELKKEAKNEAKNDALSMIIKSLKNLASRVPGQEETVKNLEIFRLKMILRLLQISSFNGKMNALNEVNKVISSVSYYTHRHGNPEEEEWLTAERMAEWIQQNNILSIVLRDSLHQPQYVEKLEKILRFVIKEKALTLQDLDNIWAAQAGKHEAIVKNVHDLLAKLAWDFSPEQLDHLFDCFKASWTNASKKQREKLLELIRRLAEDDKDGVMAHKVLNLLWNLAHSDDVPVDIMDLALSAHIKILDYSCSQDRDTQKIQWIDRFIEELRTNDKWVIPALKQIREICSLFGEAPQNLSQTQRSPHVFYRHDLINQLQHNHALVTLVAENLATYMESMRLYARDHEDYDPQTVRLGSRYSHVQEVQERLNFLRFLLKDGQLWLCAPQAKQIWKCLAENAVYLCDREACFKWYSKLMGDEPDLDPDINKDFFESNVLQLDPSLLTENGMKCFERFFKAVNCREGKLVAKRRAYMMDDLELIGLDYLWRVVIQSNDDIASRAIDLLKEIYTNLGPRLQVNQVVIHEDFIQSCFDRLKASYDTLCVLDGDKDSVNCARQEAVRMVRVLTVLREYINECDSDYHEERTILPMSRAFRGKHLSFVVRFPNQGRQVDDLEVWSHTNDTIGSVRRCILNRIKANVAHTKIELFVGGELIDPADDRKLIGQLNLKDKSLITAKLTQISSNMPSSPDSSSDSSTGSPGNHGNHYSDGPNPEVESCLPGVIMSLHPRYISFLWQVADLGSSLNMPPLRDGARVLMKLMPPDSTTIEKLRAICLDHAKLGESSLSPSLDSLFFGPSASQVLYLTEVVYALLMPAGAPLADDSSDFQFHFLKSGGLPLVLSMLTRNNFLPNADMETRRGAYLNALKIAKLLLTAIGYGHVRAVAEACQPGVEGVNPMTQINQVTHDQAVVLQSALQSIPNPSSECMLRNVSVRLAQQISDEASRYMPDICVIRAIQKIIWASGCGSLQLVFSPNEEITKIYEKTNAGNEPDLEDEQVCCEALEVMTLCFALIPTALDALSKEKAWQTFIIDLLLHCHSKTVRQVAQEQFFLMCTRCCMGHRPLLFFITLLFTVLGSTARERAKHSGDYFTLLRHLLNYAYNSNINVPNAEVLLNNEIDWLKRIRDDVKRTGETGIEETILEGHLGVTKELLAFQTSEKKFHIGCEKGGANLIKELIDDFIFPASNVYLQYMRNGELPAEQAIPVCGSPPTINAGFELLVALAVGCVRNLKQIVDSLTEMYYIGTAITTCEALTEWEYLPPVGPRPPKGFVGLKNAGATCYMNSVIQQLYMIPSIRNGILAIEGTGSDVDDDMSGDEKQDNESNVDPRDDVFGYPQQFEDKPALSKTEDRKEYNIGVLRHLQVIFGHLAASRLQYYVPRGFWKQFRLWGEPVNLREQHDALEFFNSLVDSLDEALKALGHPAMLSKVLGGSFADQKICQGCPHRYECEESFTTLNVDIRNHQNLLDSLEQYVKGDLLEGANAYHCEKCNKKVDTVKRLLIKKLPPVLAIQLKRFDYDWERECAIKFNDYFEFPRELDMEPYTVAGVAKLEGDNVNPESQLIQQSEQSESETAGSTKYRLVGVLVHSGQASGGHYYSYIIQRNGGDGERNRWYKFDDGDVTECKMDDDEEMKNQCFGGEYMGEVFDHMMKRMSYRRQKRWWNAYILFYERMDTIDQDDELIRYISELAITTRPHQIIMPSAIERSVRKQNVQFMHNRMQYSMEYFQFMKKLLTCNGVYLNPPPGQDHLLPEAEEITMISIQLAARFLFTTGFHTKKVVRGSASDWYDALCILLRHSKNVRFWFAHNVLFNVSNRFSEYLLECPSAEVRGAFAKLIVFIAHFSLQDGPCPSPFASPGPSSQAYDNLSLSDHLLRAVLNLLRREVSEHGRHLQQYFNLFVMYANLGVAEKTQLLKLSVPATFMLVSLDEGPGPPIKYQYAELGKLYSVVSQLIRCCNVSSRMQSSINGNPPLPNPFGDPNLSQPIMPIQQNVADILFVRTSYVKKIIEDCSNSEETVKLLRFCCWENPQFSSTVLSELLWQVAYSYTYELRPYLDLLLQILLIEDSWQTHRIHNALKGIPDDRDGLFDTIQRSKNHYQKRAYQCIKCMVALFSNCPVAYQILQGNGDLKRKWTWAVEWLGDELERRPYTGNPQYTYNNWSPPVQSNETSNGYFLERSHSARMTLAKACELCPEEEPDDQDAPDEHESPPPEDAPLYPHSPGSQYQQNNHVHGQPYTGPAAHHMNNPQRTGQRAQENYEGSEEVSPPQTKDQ
Summary of the method: as §1

[10] = target: UniProt O00487
Sequence of UniProt O00487 (O00487 whole entry): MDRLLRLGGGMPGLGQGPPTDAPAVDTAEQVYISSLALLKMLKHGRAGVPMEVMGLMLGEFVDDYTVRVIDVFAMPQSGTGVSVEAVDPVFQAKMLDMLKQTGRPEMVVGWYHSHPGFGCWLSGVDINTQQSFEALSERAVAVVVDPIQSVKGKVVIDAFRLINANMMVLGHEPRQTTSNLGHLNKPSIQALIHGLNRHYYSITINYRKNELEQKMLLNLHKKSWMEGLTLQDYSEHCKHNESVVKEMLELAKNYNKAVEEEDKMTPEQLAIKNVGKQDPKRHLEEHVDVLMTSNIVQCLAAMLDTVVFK
Summary of the method: as §1

Measured: log2 ratio of Biotin-Ahx-Ub-VS probe labelling

N#Cc1ccc(CNC(=O)CCl)cc1
inactive: [1] 0.0438 | [2] 0.111 | [3] 0.323 | [4] -0.167 | [5] 0.0355 | [6] 0.446 | [7] -0.073 | [8] -0.338 | [9] -0.0142 | [10] -0.00705
